Assay [1] in a line: qHTS assay for identifying genotoxic compounds that show differential cytotoxicity against isogenic chicken DT40 cell lines with known DNA damage response pathways - wild type cell line (AID 743012). Note: nearly all actives have a fitted effect of over 60% in size. Note: potency is the fitted concentration of half-maximal effect. In short, it runs like this: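 Cytotoxicity in repair-proficient parental chicken DT40 cells serves as the comparator for Rad54/Ku70- and Rev3-deficient lines. Cells were exposed to compounds for 40 h at 37 C/5% CO2, and ATP-based luminescence (CellTiter-Glo) measured viability.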
For orientation: qHTS replaces the single test concentration by a dilution series.

A short description of assay [2]: qHTS assay for identifying genotoxic compounds that show differential cytotoxicity against isogenic chicken DT40 cell lines with known DNA damage response pathways - Rev3 mutant cell line (AID 743014). Note: nearly all actives have a fitted effect of over 55% in size. Note: potency is the fitted concentration of half-maximal effect.
Assay [3] can be described thus: qHTS assay for identifying genotoxic compounds that show differential cytotoxicity against isogenic chicken DT40 cell lines with known DNA damage response pathways - Rad54/Ku70 mutant cell line (AID 743015). Note: nearly all actives have a fitted effect of over 60% in size. Note: potency is the fitted concentration of half-maximal effect.
The nature of assay [4]: qHTS assay to identify small molecule antagonists of the androgen receptor (AR) signaling pathway - cell viability counter screen (AID 743033; note: nearly all actives have a fitted effect of over 45% in size).
Assay [5] in a line: qHTS assay to identify small molecule antagonists of the androgen receptor (AR) signaling pathway using the MDA cell line - cell viability counter screen (AID 743041; note: nearly all actives have a fitted effect of over 45% in size; note: potency is the fitted concentration of half-maximal effect). In short, it runs like this: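 Using the breast carcinoma line MDA-kb2 AR-luc, test chemicals were co-incubated with R1881 for 16 h; CellTiter-Fluor reagent, added at 15.5 h, provided a fluorescence measure of live cells.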

Assay [6] can be described thus: qHTS assay to identify small molecule antagonists of the thyroid receptor (TR) signaling pathway (AID 743065). Note: nearly all actives have a fitted effect of over 55% in size. Note: potency is the fitted concentration of half-maximal effect. In short, it runs like this: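 Antagonism measured as loss of luciferase signal in GH3 cells stably carrying a TRE-luciferase reporter, co-treated with compound and T3 (1 nM final) for 23.5 h at 37 C. Viability was read in the same well by CellTiter-Fluor.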

The subject of assay [7] is thyroid hormone receptor (rat, GH3 cells). Nature of the assay: qHTS assay to identify small molecule agonists of the thyroid receptor (TR) signaling pathway (AID 743066; calls by dose curve).
A short description of assay [8]: qHTS assay to identify small molecule antagonists of the estrogen receptor alpha (ER-alpha) signaling pathway - cell viability counter screen (AID 743074; calls by dose curve; note: nearly all actives have a fitted effect of over 45% in size).
Assay [9] can be described thus: qHTS assay to identify small molecule antagonists of the estrogen receptor alpha (ER-alpha) signaling pathway using the BG1 cell line (AID 743080; calls by dose curve;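 note: BG1 cells stimulated with 17beta-estradiol alongside compound; nearly all actives have a fitted effect of over 25% in size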; note: potency is the fitted concentration of half-maximal effect). In short, it runs like this: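 Quantitative HTS on the Tox21 10K library: BG1 cells with endogenous ER-alpha and ERE-luciferase reporter, 17beta-estradiol stimulation, 21.5 h compound exposure, luminescence endpoint with parallel fluorescence cytotoxicity counter-read.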

The target in assay [10] is Aromatase (Homo sapiens) (UniProt P11511). The assay can be described thus: qHTS assay to identify aromatase inhibitors (AID 743083). Note: nearly all actives have a fitted effect of over 55% in size. Note: potency is the fitted concentration of half-maximal effect.
Sequence of Aromatase (Homo sapiens) (P11511 whole entry, looked up): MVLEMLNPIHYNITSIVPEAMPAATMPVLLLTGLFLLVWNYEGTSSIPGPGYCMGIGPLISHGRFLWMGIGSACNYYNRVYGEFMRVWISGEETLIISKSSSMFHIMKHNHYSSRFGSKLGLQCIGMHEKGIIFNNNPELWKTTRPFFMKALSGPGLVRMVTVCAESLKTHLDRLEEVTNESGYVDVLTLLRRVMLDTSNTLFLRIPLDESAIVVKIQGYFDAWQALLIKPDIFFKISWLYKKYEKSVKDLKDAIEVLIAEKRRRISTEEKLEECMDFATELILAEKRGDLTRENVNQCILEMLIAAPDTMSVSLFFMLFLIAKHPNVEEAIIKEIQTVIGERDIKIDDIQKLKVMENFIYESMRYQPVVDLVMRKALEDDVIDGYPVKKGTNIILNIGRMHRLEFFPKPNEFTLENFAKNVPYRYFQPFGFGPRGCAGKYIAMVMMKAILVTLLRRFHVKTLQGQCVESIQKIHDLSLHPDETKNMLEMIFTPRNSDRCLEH
Assay [11] can be described thus: qHTS assay to identify small molecule antagonists of the estrogen receptor alpha (ER-alpha) signaling pathway using the BG1 cell line - cell viability counter screen (AID 743081).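 Note: compound given together with 17beta-estradiol as the ER stimulus; nearly all actives have a fitted effect of over 45% in size.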
Assay [12] deals with Estrogen receptor (Homo sapiens) (UniProt P03372). The assay can be described thus: qHTS assay to identify small molecule antagonists of the estrogen receptor alpha (ER-alpha) signaling pathway (AID 743069; active = well fitted curve in the direction sought with a large enough effect in the signal ratio in the repeat runs, not every such curve was filed as active; inconclusive = weak or mixed curves, or effect the other way; inactive = no such curve, though single readings can be large or run the other way; the % refers to the signal ratio; note: potency is the fitted concentration of half-maximal effect). In short, it runs like this:
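Fluorescence intensity from a beta-lactamase FRET substrate served as the read-out. Cells: HEK293 with stably integrated ER-alpha-UAS-bla reporter. Agonist 17beta-estradiol was co-added with compounds; incubation 18 hr at 37C, substrate 2 hr at room temperature.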

Assay [13] shares this target. Nature of the assay: qHTS assay to identify small molecule agonists of the estrogen receptor alpha (ER-alpha) signaling pathway (AID 743075; calls by dose curve; note: potency is the fitted concentration of half-maximal effect).
Assay [14] shares this target. Nature of the assay: qHTS assay to identify small molecule agonists of the estrogen receptor alpha (ER-alpha) signaling pathway using the BG1 cell line (AID 743079). Note: nearly all actives have a fitted effect of over 20% in size. The settings on record: BG1Luc4E2 cells, ERE-luciferase agonist, 22 h; activation: at 70.3 µM (top of the series).
Assay [15] in a line: qHTS assay to identify small molecule antagonists of the glucocorticoid receptor (GR) signaling pathway - cell viability counter screen (AID 720693). Note: nearly all actives have a fitted effect of over 55% in size.
Assay [16] concerns the target Androgen receptor (Homo sapiens) (UniProt P10275). Nature of the assay: qHTS assay to identify small molecule agonists of the androgen receptor (AR) signaling pathway using the MDA cell line (AID 743040; note: nearly all actives have a fitted effect of over 20% in size). In short, it runs like this: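 Stable MMTV-luciferase reporter in MDA-kb2 cells; note the promoter carries GR as well as AR response elements. 16 h compound treatment, 37C, 0% CO2; ONE-Glo luminescence endpoint.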

For assay [17] the target is unchanged. The assay can be described thus: qHTS assay to identify small molecule antagonists of the androgen receptor (AR) signaling pathway using the MDA cell line (AID 743042; note: nearly all actives have a fitted effect of over 55% in size; note: potency is the fitted concentration of half-maximal effect). In short, it runs like this:
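Antagonist mode: compounds plus R1881 agonist added to MDA-kb2 AR-luc cells, incubated 16 h at 37C. Luciferase reporter luminescence quantified, with multiplexed CellTiter-Fluor readout for cell viability.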

Assay [18] is described as follows: qHTS assay to identify small molecule antagonists of the thyroid receptor (TR) signaling pathway - cell viability counter screen (AID 743064). Note: nearly all actives have a fitted effect of over 50% in size. Note: potency is the fitted concentration of half-maximal effect. In short, it runs like this:
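Same-well viability check: GH3.TRE-Luc cells stimulated with 1 nM T3 alongside test compound for 23.5 h, followed by CellTiter-Fluor fluorescence.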

Assay [19] addresses Androgen receptor (Homo sapiens) (UniProt P10275). Nature of the assay: qHTS assay to identify small molecule antagonists of the androgen receptor (AR) signaling pathway (AID 743035; active = well fitted inhibition curve with a large enough effect in the signal ratio in the repeat runs, not every such curve was filed as active; inconclusive = weak or mixed curves, or effect the other way; inactive = no such curve, though single readings can be large or run the other way; the % refers to the signal ratio; note: potency is the fitted concentration of half-maximal effect). In short, it runs like this:
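Steps: seed AR-UAS-bla GripTite HEK293 cells, incubate 4 h at 37C; pin in test compound, then add agonist R1881; incubate 16 h at 37C; add LiveBLAzer B/G FRET substrate, 2 h at room temperature; read fluorescence.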

For assay [20] the target is unchanged. Nature of the assay: qHTS assay to identify small molecule agonists of the androgen receptor (AR) signaling pathway (AID 743036; active = well fitted activation curve with a large enough effect in the signal ratio in the repeat runs, with a control signal flat, not every such curve was filed as active; inconclusive = weak or mixed curves, or effect the other way; inactive = no such curve, though single readings can be large or run the other way; the % refers to the signal ratio). In short, it runs like this: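 Agonist activity was scored by beta-lactamase reporter fluorescence in stably transfected HEK293 cells exposed to compounds for 16 h at 37C and 5% CO2. Substrate loading took 2 h at room temperature.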

SMILES strings stand for the structures. Values joined by “and” are separate entries in the source; they are usually repeats but may differ in a detail not shown here. Equal values may be shown once. More than one record can exist for a structure, and the calls need not agree. Active and inactive are the calls of the source. Unless noted, calls come from the whole dose curve; as a rule, active = well fitted curve in the direction sought with a large enough effect in the repeat runs; inconclusive = weak or mixed curves; inactive = no such curve, though single readings can be large; an effect the other way counts as inactive or inconclusive.

Sequence of Estrogen receptor (Homo sapiens) (P03372 whole entry, looked up): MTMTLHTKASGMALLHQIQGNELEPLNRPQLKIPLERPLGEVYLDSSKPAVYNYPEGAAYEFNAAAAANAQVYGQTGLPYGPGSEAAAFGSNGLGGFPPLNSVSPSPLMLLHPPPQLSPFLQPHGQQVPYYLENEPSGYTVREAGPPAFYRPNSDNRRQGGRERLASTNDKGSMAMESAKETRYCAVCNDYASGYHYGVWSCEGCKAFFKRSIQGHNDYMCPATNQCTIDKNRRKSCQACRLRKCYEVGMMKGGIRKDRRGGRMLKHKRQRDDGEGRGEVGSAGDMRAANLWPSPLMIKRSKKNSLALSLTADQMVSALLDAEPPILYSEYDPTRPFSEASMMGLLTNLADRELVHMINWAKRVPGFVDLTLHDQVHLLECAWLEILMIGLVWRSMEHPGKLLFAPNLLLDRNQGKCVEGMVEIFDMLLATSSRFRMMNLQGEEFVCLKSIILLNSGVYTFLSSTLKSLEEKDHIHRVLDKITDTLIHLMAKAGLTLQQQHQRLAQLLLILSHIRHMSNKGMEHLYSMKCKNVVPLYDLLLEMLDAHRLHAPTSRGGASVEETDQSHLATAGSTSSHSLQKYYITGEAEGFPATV
Sequence of Androgen receptor (Homo sapiens) (P10275 whole entry, looked up): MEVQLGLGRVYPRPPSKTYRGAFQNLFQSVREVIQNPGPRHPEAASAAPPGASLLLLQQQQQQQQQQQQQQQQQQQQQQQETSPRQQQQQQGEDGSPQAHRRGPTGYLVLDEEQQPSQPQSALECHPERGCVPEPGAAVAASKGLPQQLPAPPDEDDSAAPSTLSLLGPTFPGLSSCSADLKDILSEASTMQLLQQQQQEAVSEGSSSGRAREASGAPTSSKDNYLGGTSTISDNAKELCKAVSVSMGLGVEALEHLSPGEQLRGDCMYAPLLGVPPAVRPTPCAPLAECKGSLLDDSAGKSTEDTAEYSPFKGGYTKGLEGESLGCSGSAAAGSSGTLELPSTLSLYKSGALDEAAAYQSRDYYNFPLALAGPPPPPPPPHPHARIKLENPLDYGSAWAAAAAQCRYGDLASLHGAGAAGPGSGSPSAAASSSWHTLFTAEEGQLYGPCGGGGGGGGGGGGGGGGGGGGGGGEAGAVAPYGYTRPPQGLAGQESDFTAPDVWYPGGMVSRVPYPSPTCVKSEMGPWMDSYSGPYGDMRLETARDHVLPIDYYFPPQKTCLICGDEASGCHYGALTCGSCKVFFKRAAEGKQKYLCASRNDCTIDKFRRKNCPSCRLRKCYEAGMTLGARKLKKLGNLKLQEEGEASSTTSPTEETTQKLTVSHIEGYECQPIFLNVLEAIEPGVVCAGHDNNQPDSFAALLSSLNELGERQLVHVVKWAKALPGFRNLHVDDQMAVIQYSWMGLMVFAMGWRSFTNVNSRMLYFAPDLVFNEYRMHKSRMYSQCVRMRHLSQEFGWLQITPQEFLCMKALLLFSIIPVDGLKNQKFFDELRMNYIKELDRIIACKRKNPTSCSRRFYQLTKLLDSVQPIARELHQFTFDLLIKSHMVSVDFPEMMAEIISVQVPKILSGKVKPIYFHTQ

Consider `Nc1nc(N)c(N)c(N)n1`, for which the Potency result in assay [1], in assay [2], in assay [3], in assay [4], in assay [5] and in assay [6] was “inactive” throughout. Moreover, the Potency result in [7], in assay [8], in [9] and in assay [10] was “inactive” throughout.

`CC(=O)[O-].CC(=O)[O-].O.O.[Zn+2]`: the Potency result in assay [1], in assay [2], in assay [3], in assay [4], in assay [5] and in [7] was “inactive” throughout. The Potency entry in assay [11] and in assay [10] was “inactive” each time.

Consider `c1ccc2c(c1)cc1ccc3cccc4ccc2c1c34`, for which the Potency result in assay [1], in [2], in assay [3], in assay [4], in [6] and in assay [7] was “inactive” in each case. Besides, the Potency entry in assay [8] and in assay [10] was “inactive” throughout.

For the compound `ClC(Cl)C(Cl)(Cl)Cl`, the Potency entry in assay [1], in assay [2], in assay [3], in assay [4], in [5] and in [6] was “inactive” in each case. Besides, the Potency result in [7], in assay [12], in [8], in assay [13], in assay [14] and in assay [9] was “inactive” throughout. In addition, the Potency entry in assay [11] and in assay [10] was “inactive” throughout.

On to `CCOP(=O)(OCC)Oc1nc(Cl)c(Cl)cc1Cl`, for which the Potency entry in assay [15], in assay [4], in assay [5], in assay [17], in [7] and in assay [11] was “inactive” throughout. In assay [16], the compound was classed as inactive. In addition, the Potency is 60.8 µM (active) in [18], 24.2 µM (active) in assay [6], 12.2 µM [inconclusive] (active) in assay [13] and 27.1 µM (active) in assay [10].

Take `C=CCBr`: the Potency entry in [1], in [2], in assay [3], in assay [4], in assay [5] and in [18] was “inactive” throughout. In addition, the Potency entry in assay [6], in assay [7], in assay [8], in assay [13], in assay [14] and in assay [9] was “inactive” throughout. In addition, the Potency entry in [11] and in assay [10] was “inactive” each time.

`CSC(=O)c1c(C(F)F)nc(C(F)(F)F)c(C(=O)SC)c1CC(C)C`: the Potency in [1] was 34.2 µM (active); in [2], 27.1 µM (active); in assay [3] it was 30.5 µM (active); in assay [18] it was 54.2 µM (active); in assay [10], 68.2 µM (active). The Potency entry in [4], in assay [5], in [8], in assay [13], in [14] and in [9] was “inactive” throughout. Besides, the Potency result in [11] is “inactive”.

With `CN1CCc2cc3c(cc2C1O)OCO3` (configuration not stated), the Potency entry in assay [1], in assay [2], in assay [3], in assay [4], in assay [7] and in assay [8] was “inactive” each time. Further, the Potency result in assay [10] is “inactive”.

For the compound `O=c1[nH]c(Cl)c(Cl)cc1Cl`, the Potency result in assay [1], in assay [2], in assay [3], in assay [4], in [5] and in [17] was “inactive” throughout. Further, the Potency entry in [18], in assay [7], in assay [8], in [11] and in assay [10] was “inactive” in each case. Moreover, the outcome in assay [16] was inactive.

As for `CCOP(=S)(NC(C)C)Oc1ccccc1C(=O)OC(C)C` (configuration not stated), the Potency was 15.4 µM (active) in [1]; 13.7 µM (active) in [2]; 17.2 µM (active) in assay [3]; 61.1 µM (active) in assay [5]; 54.5 µM (active) in assay [6]; 38.6 µM (active) in assay [10]. Moreover, the Potency entry in [7], in assay [12], in assay [13], in [14] and in assay [11] was “inactive” each time.

For `C#CCC1=C(C)C(OC(=O)C2C(C=C(C)C)C2(C)C)CC1=O` (configuration not stated), the Potency in assay [1] is 19.2 µM (active); in [2], 30.4 µM (active); in [3], 30.4 µM (active); in [6], 60.7 µM (active). For the same compound, the Potency entry in [5], in [8] and in assay [11] was “inactive” throughout.

Take `COP(=O)(OC)O/C(=C\Cl)c1cc(Cl)c(Cl)cc1Cl`: the Potency is 17.2 µM (active) in assay [1]; 30.6 µM (active) in [2]; 17.2 µM (active) in assay [3]; 21.9 µM (active) in assay [19]; 54.5 µM (active) in [17]; 24.5 µM [inconclusive] (active) in assay [12]. Moreover, the Potency in [10] is 30.6 µM (active). For the same compound, the outcome in assay [20] and in [16] was inactive. The Potency result in assay [5], in [7] and in assay [11] was “inactive” throughout.

In the case of `COc1ccc2[nH]cc(CCN(C(C)C)C(C)C)c2c1`, the Potency result in assay [15], in assay [4], in assay [5], in assay [7], in assay [8] and in [11] was “inactive” in each case. Further, the Potency result in [10] is “inactive”.

Consider `O=C1C[C@@H]2OCC=C3CN4CC[C@]56c7ccccc7N1[C@H]5[C@H]2[C@H]3C[C@H]46`, for which the Potency in [1] was 26.6 µM (active); in assay [2] it was “inactive and 26.6 µM (active)”; in assay [3], “inactive and 29.8 µM (active)”. In addition, the Potency entry in [4], in assay [5], in assay [6], in assay [7], in [8] and in assay [11] was “inactive” each time. Further, the Potency entry in [10] is “inactive”.

Consider `NC1CCC(CC2CCC(N)CC2)CC1` (configuration not stated), for which the Potency result in assay [15], in [4], in assay [18], in assay [6], in assay [7] and in [8] was “inactive” in each case. In addition, the Potency result in assay [13], in [14] and in assay [10] was “inactive” throughout. Besides, the Potency in assay [5] is 47.7 µM (active).

For `CC1CN1` (configuration not stated), the Potency result in assay [15], in assay [4], in assay [5], in [18], in [6] and in assay [7] was “inactive” each time. For the same compound, the Potency entry in [12], in assay [8], in [13], in [14], in [9] and in [11] was “inactive” in each case. Also, the Potency entry in assay [10] is “inactive”.

As for `CC(C)N(C(=O)CCl)c1ccccc1`, the Potency in assay [1] was 21.7 µM (active) and 17.2 µM (active); in assay [2], 2.17 µM (active) and 3.86 µM (active); in assay [3], 9.69 µM (active) and 7.7 µM (active); in assay [19] it was 8.71 µM (active) and 6.92 µM (active); in [17] it was 30.6 µM (active) and 21.7 µM (active); in assay [18] it was 27.3 µM (active) and 34.4 µM (active). Moreover, the Potency in assay [6] is 68.6 µM (active) and 48.6 µM (active); in assay [12], 15.5 µM [inconclusive] (active) and 6.92 µM [inconclusive] (active); in assay [9], 54.5 µM (active) and 61.1 µM (active); in [10], 21.7 µM (active) and 27.3 µM (active). In addition, the compound was classed as inactive in assay [20] and in [16]. Moreover, the Potency entry in [7], in assay [8], in assay [13] and in assay [11] was “inactive” each time.

The values are drawn from PubChem BioAssay (Tox21).
